# About 2,000 (36%) of roughly 5,500 compounds were called active. Not shown: some 18% with an inconclusive outcome. This is one part of the list. Unmarked numbers belong to inactive results. Rule as the data show it: active = normalized growth mostly below about 0.91 (no sharp cut-off); inconclusive = no clear call, values can overlap the other calls; inactive = mostly above about 0.92.
# Assay: chemical genetic growth profiling, strain panel (AID 1159580);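 also: tested at 20 µM; growth read once vehicle control cultures reached saturation at 30 °C; 1 = growth at the plate median or of vehicle wells; lower values mean less growth of the strain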
# Details: S. cerevisiae deletion strains, growth OD
compound,measurement,setting,value
C=CCCCCCCCCCCCC(O)CC(O)COC(C)=O (configuration not stated) (tested in a mixture with another compound),normalized growth,"locus YAL013W, strain DEP1, hits give low values",0.943
same,normalized growth,"locus YAL021C, strain ccr4, hits give low values",1.01
same,normalized growth,"locus YAL026C, strain drs2, hits give low values",0.937
same,normalized growth,"locus YAL030W, strain snc1, hits give low values",0.963
same,normalized growth,"locus YBL061C, strain skt5, hits give low values",0.95
same,normalized growth,"locus YBR009C, strain hhf1, hits give low values",0.798 (active)
same,normalized growth,"locus YBR021W, strain FUR4, hits give low values",0.78 (active)
same,normalized growth,"locus YBR023C, strain chs3, hits give low values",0.891 (active)
same,normalized growth,"locus YBR171W, strain sec66, hits give low values",0.946
same,normalized growth,"locus YBR229C, strain ROT2, hits give low values",1
same,normalized growth,"locus YBR231C, strain swc5, hits give low values",0.971
same,normalized growth,"locus YBR279W, strain paf1, hits give low values",0.949
same,normalized growth,"locus YCL011C, strain gbp2, hits give low values",0.866 (active)
same,normalized growth,"locus YCL016C, strain dcc1, hits give low values",0.907 (active)
same,normalized growth,"locus YCL029C, strain bik1, hits give low values",0.951
same,normalized growth,"locus YCL061C, strain MRC1, hits give low values",0.936
same,normalized growth,"locus YCL069W, strain vba3, hits give low values",0.963
same,normalized growth,"locus YCR088W, strain abp1, hits give low values",0.978
same,normalized growth,"locus YDL005C, strain med2, hits give low values",0.955
same,normalized growth,"locus YDL035C, strain GPR1, hits give low values",0.907
same,normalized growth,"locus YDL040C, strain nat1, hits give low values",0.967
same,normalized growth,"locus YDL074C, strain BRE1, hits give low values",0.723 (active)
same,normalized growth,"locus YDL101C, strain DUN1, hits give low values",0.983
same,normalized growth,"locus YDL134C, strain PPH21, hits give low values",0.892
same,normalized growth,"locus YDL185W, strain tfp1, hits give low values",1.01
same,normalized growth,"locus YDL192W, strain arf1, hits give low values",0.875 (active)
same,normalized growth,"locus YDR001C, strain nth1, hits give low values",0.967
same,normalized growth,"locus YDR069C, strain doa4, hits give low values",1.02
same,normalized growth,"locus YDR101C, strain arx1, hits give low values",0.886 (active)
same,normalized growth,"locus YDR137W, strain rgp1, hits give low values",0.882
same,normalized growth,"locus YDR150W, strain NUM1, hits give low values",1.02
same,normalized growth,"locus YDR159W, strain sac3, hits give low values",0.947
same,normalized growth,"locus YDR162C, strain NBP2, hits give low values",0.999
same,normalized growth,"locus YDR195W, strain ref2",0.875
same,normalized growth,"locus YDR297W, strain sur2, hits give low values",0.962
same,normalized growth,"locus YDR318W, strain mcm21, hits give low values",0.911 (active)
same,normalized growth,"locus YDR334W, strain swr1, hits give low values",0.993
same,normalized growth,"locus YDR335W, strain msn5, hits give low values",0.969
same,normalized growth,"locus YDR388W, hits give low values",0.991
same,normalized growth,"locus YDR392W, strain spt3, hits give low values",0.329 (active)
same,normalized growth,"locus YDR502C, strain sam2, hits give low values",0.912 (active)
same,normalized growth,"locus YEL003W, strain gim4, hits give low values",0.95
same,normalized growth,"locus YEL037C, strain rad23, hits give low values",0.966
same,normalized growth,"locus YEL061C, strain CIN8 (second series), hits give low values",0.971
same,normalized growth,"locus YER015W, strain faa2, hits give low values",0.982
same,normalized growth,"locus YER016W, strain bim1, hits give low values",0.981
same,normalized growth,"locus YER110C, hits give low values",0.995
same,normalized growth,"locus YER111C, strain swi4, hits give low values",0.947
same,normalized growth,"locus YER155C, strain BEM2 (second series), hits give low values",0.877
same,normalized growth,"locus YER155C, strain BEM2, hits give low values",0.646 (active)
same,normalized growth,"locus YER167W, strain BCK2, hits give low values",0.979
same,normalized growth,"locus YFR010W, strain ubp6, hits give low values",0.974
same,normalized growth,"locus YGL078C, strain dbp3, hits give low values",0.933
same,normalized growth,"locus YGL086W, strain mad1, hits give low values",0.835 (active)
same,normalized growth,"locus YGL167C, strain pmr1, hits give low values",0.966
same,normalized growth,"locus YGL173C, strain kem1, hits give low values",0.941
same,normalized growth,"locus YGL227W, strain vid30, hits give low values",0.969
same,normalized growth,"locus YGL240W, strain doc1, hits give low values",0.952
same,normalized growth,"locus YGL248W, strain PDE1, hits give low values",0.89
same,normalized growth,"locus YGL253W, strain hxk2, hits give low values",0.847 (active)
same,normalized growth,"locus YGR135W, strain pre9, hits give low values",0.971
same,normalized growth,"locus YGR229C, strain SMI1, hits give low values",0.838
same,normalized growth,"locus YGR252W, strain gcn5, hits give low values",0.782
same,normalized growth,"locus YHR013C, strain ard1, hits give low values",1.16 [resistant] (active)
same,normalized growth,"locus YHR027C, strain rpn1, hits give low values",0.964
same,normalized growth,"locus YHR030C, strain SLT2, hits give low values",1.01
same,normalized growth,"locus YHR079C, strain IRE1 (second series), hits give low values",0.993
same,normalized growth,"locus YHR094C, strain hxt1, hits give low values",0.992
same,normalized growth,"locus YHR129C, strain ARP1, hits give low values",0.914 (active)
same,normalized growth,"locus YHR142W, strain chs7, hits give low values",0.714 (active)
same,normalized growth,"locus YHR200W, strain rpn10, hits give low values",0.938
same,normalized growth,"locus YIL066C, strain RNR3, hits give low values",0.921
same,normalized growth,"locus YIL073C, strain SPO22, hits give low values",1.05
same,normalized growth,"locus YIL125W, strain kgd1, hits give low values",0.908 (active)
same,normalized growth,"locus YIR030C, strain dcg1, hits give low values",0.972
same,normalized growth,"locus YJL092W, strain hpr5, hits give low values",0.973
same,normalized growth,"locus YJL095W, strain BCK1 (second series), hits give low values",0.905 (active)
same,normalized growth,"locus YJL095W, strain BCK1, hits give low values",0.827
same,normalized growth,"locus YJL115W, strain asf1, hits give low values",0.953
same,normalized growth,"locus YJL129C, strain trk1, hits give low values",0.802 (active)
same,normalized growth,"locus YJL134W, strain LCB3, hits give low values",1.02
same,normalized growth,"locus YJL154C, strain vps35, hits give low values",0.965

# From PubChem BioAssay AID1159580 (chemical genetic matrix, 2015)
